Source: the supplement of paper PMC10646978
± gives the standard deviation.

Experiments:
Conditions in all cases: modulator concentration 10 µM
[1] = system: RAW-Dual (murine macrophage reporter line); assay: NF-kB reporter (SEAP) activity fold change vs agonist alone; higher = enhanced NF-kB activity
Summary of the method: (§1)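 RAW-Dual murine macrophage reporter cells were plated at 50 000 per well in 384-well plates, pin-transferred compound to 10 μM final, and pre-incubated for 1 hour at 37 °C before a PRR agonist was added and the cells incubated overnight. NF-κB activity was read from supernatant SEAP with QUANTI-Blue at 620 nm absorbance, and IRF activity from Lucia luciferase with QUANTI-Luc by luminescence. Each signal was expressed as fold change by dividing by the mean agonist-only control on the same plate. Two replicate plates were averaged, with errors obtained by propagation.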

[2] = system: RAW-Dual (murine macrophage reporter line); assay: IRF reporter (Lucia luciferase) activity fold change vs agonist alone; higher = enhanced IRF activity
Summary of the method: as §1

[3] = system: RAW-Dual (murine macrophage reporter line); assay: viability score (confluency relative to resting cells, overnight) (fraction); higher = more viable, active = viable (0.7 or more)
Summary of the method: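 Confluency was the readout: RAW-Dual macrophages were imaged with IncuCyte after an overnight exposure to compound at 10 μM final. IncuCyte software produced two masks over all imaged wells. The viability score expresses confluency against resting cells, and both masks had to exceed 70% of resting cells for a compound to meet the cutoff.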

[4] = agonist: CpG ODN 1826 0.5 ug/mL

| SMILES | NF-kB reporter [1, 4] | NF-kB reporter ([1]; agonist: LPS 0.1 ug/mL) | NF-kB reporter ([1]; agonist: MPLA […]) | IRF reporter ([2]; agonist: 3'3'-cGAMP 10 ug/mL) | IRF reporter ([2]; agonist: LPS 0.1 ug/mL) | IRF reporter ([2]; agonist: MPLA […]) | viability score [3] |
| --- | --- | --- | --- | --- | --- | --- | --- |
| Cc1nc(N(C)C)nc(C)c1NC(=O)CC(C)C | 0.95 ± 0.066 | 0.92 ± 0.075 | 0.837 ± 0.089 | 1.1 ± 0.055 | 0.967 ± 0.1 | 0.897 ± 0.39 | 1.01 (active) |
| Br.O=S(=O)(c1ccc(-c2csc(Nc3cccc4ccccc34)n2)cc1)N1CCOCC1 | 0.907 ± 0.077 | 1.01 ± 0.089 | 1 ± 0.061 | 0.769 ± 0.053 | 1.25 ± 0.08 | 1.12 ± 0.32 | 1 (active) |
| Nc1nonc1C(=O)NN=Cc1cc(Br)c(O)c(Br)c1 | 1.05 ± 0.085 | 1.01 ± 0.076 | 1.03 ± 0.054 | 0.938 ± 0.11 | 1.08 ± 0.12 | 1.05 ± 0.23 | 0.997 (active) |
| CC(C)(C)CC(=O)Nc1nc2ccc(S(C)(=O)=O)cc2s1 | 0.987 ± 0.12 | 1.19 ± 0.068 | 1.25 ± 0.12 | 0.787 ± 0.033 | 0.831 ± 0.11 | 0.779 ± 0.23 | 0.948 (active) |
| Cl.N=c1ccn2c(n1)OC1C(O)C(CO)OC12 (stereo unspecified) | 1.41 ± 0.38 | 1.17 ± 0.17 | 1.16 ± 0.073 | 0.696 ± 0.026 | 1.15 ± 0.18 | 0.959 ± 0.091 | 0.733 (active) |
| Clc1ccc(CN2CCN(c3ncnc4scc(-c5cccs5)c34)CC2)cc1 | 0.489 ± 0.028 | 1.28 ± 0.1 | 1.25 ± 0.074 | 1.16 ± 0.072 | 1.66 ± 0.12 | 1.51 ± 0.14 | 0.997 (active) |
| CCCN(CCC)CCc1cccc2c1CC(=O)N2.Cl | 0.998 ± 0.079 | 0.945 ± 0.046 | 1.03 ± 0.074 | 0.926 ± 0.071 | 0.925 ± 0.037 | 0.912 ± 0.083 | 0.997 (active) |
| COc1ccc(CNc2oc(-c3ccc(COc4ccccc4C)o3)nc2C#N)cc1 | 1.48 ± 0.11 | 1.31 ± 0.074 | 2.3 ± 0.054 | 1.3 ± 0.073 | 0.887 ± 0.1 | 1.34 ± 0.32 | 0.934 (active) |
| CCC1(O)C(=O)OCc2c1cc1n(c2=O)Cc2cc3cc(O)ccc3nc2-1 (stereo unspecified) | 2.02 ± 0.62 | 1.28 ± 0.11 | 2.19 ± 0.4 | 2.67 ± 0.16 | 2.12 ± 0.24 | 1.89 ± 0.32 | 0.851 (active) |
| NC(=O)CSc1nc2ccccc2[nH]1 | 1.1 ± 0.088 | 1.07 ± 0.081 | 0.998 ± 0.037 | 0.985 ± 0.16 | 1.09 ± 0.13 | 0.992 ± 0.16 | 0.997 (active) |
| N#Cc1c(NC(NC(=O)c2cccs2)C(Cl)(Cl)Cl)sc2c1CCCC2 (stereo unspecified) | 0.669 ± 0.038 | 1.13 ± 0.076 | 0.878 ± 0.1 | 0.66 ± 0.022 | 0.694 ± 0.086 | 0.69 ± 0.073 | 0.986 (active) |
| CN(C/C=C/C#CC(C)(C)C)Cc1cccc2ccccc12 | 0.812 ± 0.066 | 0.987 ± 0.059 | 1.08 ± 0.095 | 1.12 ± 0.055 | 1.24 ± 0.078 | 1.27 ± 0.12 | 1.01 (active) |
| COC(CNS(=O)(=O)c1ccccc1Br)c1ccc(C)s1 (stereo unspecified) | 1.04 ± 0.1 | 1.05 ± 0.095 | 1.13 ± 0.086 | 0.86 ± 0.082 | 0.965 ± 0.058 | 0.854 ± 0.098 | 0.997 (active) |
